The values below come from PubChem BioAssay (NCI).

This is part of a sample that, as a whole, favours compounds with a hit. Of some 83,000 tested, about 20% had one in any assay.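 Percent growth is the endpoint: 0 to 100 indicates growth inhibition (40 means 60% inhibition), 0 means no net growth, and negative values indicate cell death.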 Unmarked numbers belong to inactive results. Activity calls are given as the source filed them. The calls were made as follows: active = growth percent below 10; inactive = the rest.

Among the test systems are DU-145 prostate; K-562 leukemia; MALME-3M melanoma; MDA-MB-231 breast; RXF 393 renal; SF-268 CNS; SF-295 CNS; SF-539 CNS; UACC-257 melanoma; M14 melanoma; HCT-15 colon; HT29 colon; SNB-75 CNS; SNB-19 CNS; U251 CNS; SK-MEL-5 melanoma; UACC-62 melanoma; LOX IMVI melanoma; SK-MEL-28 melanoma; PC-3 prostate.
Holding throughout (assay): NCI-60 one-dose screen, 48 h (100 = growth as untreated, 0 = no growth, -100 = all killed)
What all share (conditions): 10 µM unless noted

For `CC(=O)n1cc(C=O)c2ccccc21`, the growth in the assay on DU-145 prostate is 104%; in the assay on K-562 leukemia it was 87.3%; with MALME-3M melanoma, 102%; in the assay with MDA-MB-231 breast, 113%; with RXF 393 renal it was 113%; with SF-268 CNS, 102%. Moreover, the growth is 101% in the assay on SF-295 CNS; 104% with SF-539 CNS; 94.7% in the assay on UACC-257 melanoma; 102% with M14 melanoma; 106% with HCT-15 colon; 97.7% with HT29 colon. The growth in the assay on SNB-75 CNS is 81.7%; in the assay with SNB-19 CNS, 100%; with U251 CNS it was 86.3%; with SK-MEL-5 melanoma, 97.2%; with UACC-62 melanoma, 94.2%; in the assay on LOX IMVI melanoma, 93.8%. Moreover, the growth in the assay with SK-MEL-28 melanoma was 105%.

For the compound `CCOC(=O)c1sc2nc(-c3cc(OC)c(OC)c(OC)c3)nc(N3CCOCC3)c2c1C`, the growth in the assay on DU-145 prostate was 48.3%; with K-562 leukemia, 24.2%; in the assay on MALME-3M melanoma, 9.78% (active); in the assay with MDA-MB-231 breast, 44.9%; in the assay with RXF 393 renal it was 32.3%; in the assay on SF-268 CNS, 40.1%. Besides, the growth with SF-295 CNS is 40.3%; in the assay with SF-539 CNS, 50.4%; in the assay on UACC-257 melanoma, 51.7%; in the assay with M14 melanoma it was 38.4%; with HCT-15 colon, 29.1%; with HT29 colon, 40.6%. In addition, the growth is 56.2% with SNB-75 CNS; 53.2% with SNB-19 CNS; 36.2% in the assay with U251 CNS; 2.9% (active) in the assay with SK-MEL-5 melanoma; 15.7% in the assay with UACC-62 melanoma; 45.1% with LOX IMVI melanoma. Also, the growth in the assay with SK-MEL-28 melanoma was 42.2%.

In the case of `CC1Cc2c(ncnc2-n2cnc3ccccc32)N(C)c2ccccc21` (stereo unspecified), the growth in the assay with DU-145 prostate was 50.3%; in the assay with K-562 leukemia, 15.5%; in the assay with MALME-3M melanoma, 64.5%; in the assay on MDA-MB-231 breast, 29.4%; in the assay with RXF 393 renal, 34%; in the assay with SF-268 CNS it was 49%. For the same compound, the growth was 18.9% with SF-295 CNS; 17% in the assay with SF-539 CNS; 53.1% in the assay with UACC-257 melanoma; 12.9% with M14 melanoma; 21.6% with HCT-15 colon; 0.852% (active) with HT29 colon. Further, the growth with SNB-75 CNS was 43%; in the assay with SNB-19 CNS, 31.5%; in the assay on U251 CNS, 23.7%; in the assay on SK-MEL-5 melanoma it was 20.8%; with UACC-62 melanoma, 30.9%; in the assay with LOX IMVI melanoma it was 44.9%. Also, the growth with SK-MEL-28 melanoma is 70.4%.

With `C=C(C)[C@@H]1CC[C@]2(C(=O)OC)CC[C@]3(C)[C@H](CC[C@@H]4[C@@](C)(CCc5nn[nH]n5)[C@H](C(=C)C)CC[C@]43C)[C@@H]12`, the growth was 0.51% [100 µM] (active) with DU-145 prostate; 14.5% [100 µM] with K-562 leukemia; -52% [100 µM] (active) with MALME-3M melanoma; -76.9% [100 µM] (active) in the assay on MDA-MB-231 breast; -78.3% [100 µM] (active) in the assay on RXF 393 renal; -23.1% [100 µM] (active) in the assay on SF-268 CNS. The growth in the assay on SF-295 CNS was -35.2% [100 µM] (active); in the assay with SF-539 CNS, -65% [100 µM] (active); in the assay on UACC-257 melanoma, -5.16% [100 µM] (active); in the assay on M14 melanoma, -9.37% [100 µM] (active); in the assay on HCT-15 colon it was 6.32% [100 µM] (active); in the assay on HT29 colon it was -16.1% [100 µM] (active). For the same compound, the growth in the assay with SNB-75 CNS is -77.8% [100 µM] (active); with U251 CNS, -26.5% [100 µM] (active); with PC-3 prostate, 5.02% [100 µM] (active); in the assay with SK-MEL-5 melanoma it was -73.7% [100 µM] (active); in the assay with UACC-62 melanoma, -72.8% [100 µM] (active); in the assay on LOX IMVI melanoma, -90.9% [100 µM] (active).

As for `CCCCN(CC)CC(CC)Nc1cc(OC)cc2cccnc12` (stereo unspecified), the growth in the assay on DU-145 prostate was 110%; in the assay with K-562 leukemia, 114%; in the assay with MALME-3M melanoma it was 110%; with MDA-MB-231 breast it was 115%; in the assay with RXF 393 renal, 122%; in the assay on SF-268 CNS, 104%. The growth was 109% in the assay on SF-295 CNS; 102% in the assay on SF-539 CNS; 92.9% with UACC-257 melanoma; 109% with M14 melanoma; 97.2% with HCT-15 colon; 103% in the assay with HT29 colon. In addition, the growth was 100% with SNB-75 CNS; 110% with SNB-19 CNS; 101% in the assay with U251 CNS; 96.5% with PC-3 prostate; 99.9% in the assay on SK-MEL-5 melanoma; 106% in the assay on UACC-62 melanoma. In the assay with SK-MEL-28 melanoma, the growth was 121%.

In the case of `CCNC(=O)N1CCc2c(Cl)c3c(c(OC)c2[C@@H]1[C@H]1OCc2c1ccc(OC)c2OC)OCCO3`, the growth with DU-145 prostate was 10.9%; in the assay with K-562 leukemia, 10.4%; in the assay on MALME-3M melanoma, 29.6%; with MDA-MB-231 breast, 43.2%; in the assay on RXF 393 renal, -39.8% (active); in the assay on SF-268 CNS, 45.3%. The growth with SF-295 CNS is 8.12% (active); in the assay with SF-539 CNS, -41.3% (active); in the assay with UACC-257 melanoma, 55.3%; in the assay with M14 melanoma, 1.38% (active); with HCT-15 colon, 26.5%; with HT29 colon, 13.3%. Besides, the growth with SNB-75 CNS is 1.79% (active); in the assay with SNB-19 CNS, 30.8%; in the assay on U251 CNS it was 26.1%; in the assay with SK-MEL-5 melanoma, 11.4%; with UACC-62 melanoma, 22.2%; in the assay with LOX IMVI melanoma, 27.5%. Further, in the assay with SK-MEL-28 melanoma, the growth was 54.3%.

`O=C(O)c1cc([N+](=O)[O-])ccc1Br`: the growth was 106% in the assay with DU-145 prostate; 100% with K-562 leukemia; 102% in the assay on MALME-3M melanoma; 101% in the assay on MDA-MB-231 breast; 110% in the assay on RXF 393 renal; 102% with SF-268 CNS. For the same compound, the growth is 97.2% with SF-295 CNS; 94.8% in the assay with SF-539 CNS; 102% with UACC-257 melanoma; 98.3% with M14 melanoma; 98.4% in the assay on HCT-15 colon; 103% in the assay on HT29 colon. The growth in the assay on SNB-75 CNS is 89.5%; in the assay on SNB-19 CNS, 99.1%; in the assay with U251 CNS, 96.3%; in the assay on SK-MEL-5 melanoma, 98.9%; with UACC-62 melanoma it was 91.9%; in the assay with LOX IMVI melanoma, 94.7%. The growth with SK-MEL-28 melanoma is 97.8%.

On to `CSc1nc(=S)c2nc(SC)n(-c3ccccc3)c2[nH]1`, for which the growth with DU-145 prostate is 108%; in the assay on K-562 leukemia, 98.5%; in the assay on MALME-3M melanoma, 109%; with MDA-MB-231 breast, 105%; in the assay on RXF 393 renal, 108%; with SF-268 CNS, 96.4%. The growth in the assay on SF-295 CNS was 105%; with SF-539 CNS, 103%; with UACC-257 melanoma, 96.3%; in the assay on M14 melanoma it was 102%; in the assay with HCT-15 colon it was 106%; with HT29 colon, 92.3%. For the same compound, the growth with SNB-75 CNS is 94.8%; in the assay on SNB-19 CNS, 100%; in the assay on U251 CNS, 93.5%; in the assay on SK-MEL-5 melanoma, 98.5%; in the assay on UACC-62 melanoma, 90.3%; with LOX IMVI melanoma, 90.9%. For the same compound, the growth in the assay on SK-MEL-28 melanoma was 108%.
